Assay [1] can be described thus: ATG_E_Box_CIS: Attagene CIS-FACTORIAL HepG2 Assay for human Enhancer Box (E-box) (AID 2282936). The following applies: HepG2 E-box cis-reporter transcription, actives raise or lower the signal. The method, boiled down: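 DMSO served as negative control and baseline for bidirectional fitting. Human hepatoma HepG2 cells, transiently transfected with cis-reporter constructs, were dosed 24 h; reporter mRNA read by RT-PCR and capillary electrophoresis.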

A short description of assay [2]: ATG_M_61_CIS: Attagene CIS-FACTORIAL HepG2 Assay for M61 Transcription Factor (Internal Marker) (AID 2282937). The note with it: HepG2 Attagene CIS-FACTORIAL M61 internal marker reporter; actives raise or lower the signal. The gist of the method:
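HepG2 cells transiently transfected with cis-element-driven multiple reporter transcription units, dosed for 24 h. Reporter mRNA measured by RT-PCR, 6-FAM primer-extension labelling, HpaI digestion and capillary electrophoresis; bidirectional fit versus DMSO baseline.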

A short description of assay [3]: ATG_EGR_CIS: Attagene CIS-FACTORIAL HepG2 Assay for human Early Growth Response 1 (EGR1) (AID 2282938). The following applies: HepG2 Attagene CIS-FACTORIAL EGR reporter mRNA; actives raise or lower the signal. The method, boiled down:
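HepG2 cells transiently transfected with cis-promoter-driven multiplexed reporter transcription units; reporter mRNA measured 24 h after compound dosing by RT-PCR, 6-FAM primer extension, HpaI digestion and capillary electrophoresis. Bidirectional fit versus DMSO baseline.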

Assay [4] in a line: ATG_M_19_CIS: Attagene CIS-FACTORIAL HepG2 Assay for M19 Transcription Factor (Internal Marker) (AID 2282939). The note with it: HepG2 Attagene CIS-FACTORIAL M19 internal marker reporter; actives raise or lower the signal. The gist of the method: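 Chemical-treated HepG2 (24 h) with MRTU constructs; reporter transcripts detected by fluorescent RT-PCR fragment analysis on capillary electrophoresis. Internal background marker, DMSO as baseline.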

The nature of assay [5]: ATG_ERE_CIS: Attagene CIS-FACTORIAL HepG2 Assay for Estrogen Response Element (ERE) (AID 2282940). The note with it: HepG2 ERE cis-reporter, Attagene RNA transcript; actives raise or lower the signal. The gist of the method: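 Human liver cells (HepG2) bearing transiently transfected, promoter-regulated reporter units were exposed 24 h. Reporter mRNA induction was detected by capillary electrophoresis of labelled RT-PCR products and fitted bidirectionally to DMSO.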

Assay [6] can be described thus: ATG_Ets_CIS: Attagene CIS-FACTORIAL HepG2 Assay for human Erythroblast Transformation Specific (ETS) (AID 2282941). The note with it: HepG2 ETS cis-reporter transcription, actives raise or lower the signal. The method, boiled down:
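Steps: transfect HepG2 with multiple reporter units; treat compound 24 h; isolate RNA, DNase-treat, reverse-transcribe; PCR-amplify, label with 6-FAM, digest with HpaI; separate by capillary electrophoresis. Activity fitted both directions versus DMSO.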

Assay [7] concerns the target Hepatocyte nuclear factor 3-beta (Homo sapiens) (UniProt Q9Y261). As to the kind of experiment: ATG_FoxA2_CIS: Attagene CIS-FACTORIAL HepG2 Assay for human Forkhead box A2 (FOXA2) (AID 2282942). The following applies: HepG2 cis-reporter transcription factor activity, 24 h; actives raise or lower the signal. The gist of the method:
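HepG2 cells transiently transfected with multiple cis-regulated reporter transcription units, dosed for 24 h. Reporter mRNA measured by RT-PCR, 6-FAM labelling, HpaI digestion and capillary electrophoresis; bidirectional fitting against DMSO baseline.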

Assay [8] can be described thus: ATG_FoxO_CIS: Attagene CIS-FACTORIAL HepG2 Assay for human Forkhead box O (FoxO) (AID 2282943). The note with it: HepG2 Attagene cis-reporter, FoxO element, mRNA; actives raise or lower the signal. The method, boiled down:
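HepG2, transient MRTU transfection (cis element, endogenous TFs). Dose 24 h. TriZol RNA → oligo(dT) RT → PCR → 6-FAM primer extension → HpaI cut → CE. Gain/loss vs DMSO.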

Assay [9] is described as follows: ATG_GATA_CIS: Attagene CIS-FACTORIAL HepG2 Assay for human GATA Binding Protein (AID 2282944). The following applies: HepG2 GATA cis-element reporter, Attagene multiplex mRNA; actives raise or lower the signal. The method, boiled down: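 Transfected cis-reporter HepG2 cells were treated with chemicals for 24 hours. Total RNA was then converted to cDNA, amplified with reporter-specific primers and analysed by fluorescent capillary electrophoresis, using DMSO-treated wells as baseline.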

Assay [10] is described as follows: ATG_GLI_CIS: Attagene CIS-FACTORIAL HepG2 Assay for human Zinc Finger Protein GLI1 (AID 2282945). The following applies: HepG2, Attagene cis-factorial reporter mRNA, GLI element; actives raise or lower the signal. The gist of the method:
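Bidirectional curve fits relative to DMSO, using reporter mRNA levels from RT-PCR plus capillary electrophoresis. Cells were HepG2 transiently carrying cis-regulated reporter constructs, harvested 24 h after dosing.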

The target of assay [11] is Bile acid receptor (Homo sapiens) (UniProt Q96RI1). Briefly: ATG_IR1_CIS: Attagene CIS-FACTORIAL HepG2 Assay for human Nuclear Receptor Subfamily 1 Group H Member 4 (NR1H4), IR1 submotif (AID 2282946). The note with it: IR1 reporter transcription, actives raise or lower the signal. The method, boiled down:
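Cells (human HepG2) carry transiently transfected cis-promoter reporter transcription units. Compounds are incubated 24 h, total RNA is reverse-transcribed and amplified, and labelled fragments are resolved by capillary electrophoresis. Curves use DMSO as baseline.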

Assay [12] is described as follows: ATG_ISRE_CIS: Attagene CIS-FACTORIAL HepG2 Assay for human Interferon Regulatory Factor 1 (IRF1) binding to an Interferon-Stimulated Response Element (ISRE) (AID 2282948). The note with it: HepG2 ISRE cis-reporter (Attagene), mRNA transcription readout; actives raise or lower the signal. The gist of the method:
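Transfected HepG2 (multiple reporter transcription units, cis elements) dosed 24 h. RNA → oligo(dT) RT → PCR → 6-FAM primer extension → HpaI → CE. DMSO = negative control/baseline.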

Assay [13] can be described thus: ATG_M_32_CIS: Attagene CIS-FACTORIAL HepG2 Assay for M32 Transcription Factor (Internal Marker) (AID 2282949).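 Also: background control marker of the multiplexed CIS panel rather than a real target.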 The following applies: HepG2 Attagene cis-factorial M32 reporter, mRNA; actives raise or lower the signal. The method, boiled down: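 Internal background marker read-out: RT-PCR/capillary electrophoresis fluorescence of reporter transcripts from transiently transfected HepG2 cells after 24 h chemical exposure. Activity fitted bidirectionally relative to DMSO negative control.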

A short description of assay [14]: ATG_M_06_CIS: Attagene CIS-FACTORIAL HepG2 Assay for M06 Transcription Factor (Internal Marker) (AID 2282950). The note with it: HepG2 Attagene CIS-FACTORIAL M06 internal marker reporter; actives raise or lower the signal. The method, boiled down: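 Cells (HepG2, transiently carrying cis-driven reporter units) receive chemical for 24 h before RNA isolation. Reporter cDNA is PCR-amplified, FAM-labelled by primer extension, HpaI-digested and sized on a capillary analyser.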

Assay [15] addresses Hypoxia-inducible factor 1-alpha (Homo sapiens) (UniProt Q16665). Briefly: ATG_HIF1a_CIS: Attagene CIS-FACTORIAL HepG2 Assay for human Hypoxia Inducible Factor 1 (HIF1A) (AID 2282951). The following applies: HepG2 Attagene cis-factorial HIF1a reporter transcription; actives raise or lower the signal. The method, boiled down:
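HepG2 cells transiently transfected with multiplexed cis-promoter reporter units; reporter mRNA read 24 h after dosing by RT-PCR, 6-FAM primer-extension labelling, HpaI digestion and capillary electrophoresis. Bidirectional fit versus DMSO baseline.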

In assay [16] the target is Hepatocyte nuclear factor 6 (Homo sapiens) (UniProt Q9UBC0). Briefly: ATG_HNF6_CIS: Attagene CIS-FACTORIAL HepG2 Assay for human Hepatocyte Nuclear Factor 6 (HNF6) (AID 2282952). The following applies: HepG2 Attagene cis-factorial HNF6 reporter transcription; actives raise or lower the signal. The method, boiled down:
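Cells are HepG2 carrying transiently transfected cis-promoter reporter units. Treatment lasts 24 h, after which reporter transcripts are reverse-transcribed, amplified, FAM-labelled and sized by capillary electrophoresis. DMSO serves as baseline.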

Assay [17] has as its target Heat shock factor protein 1 (Homo sapiens) (UniProt Q00613). Briefly: ATG_HSE_CIS: Attagene CIS-FACTORIAL HepG2 Assay for human Heat Shock Transcription Factor 1 (HSE) (AID 2282953). The following applies: HepG2 HSE cis-reporter, Attagene RNA transcription; actives raise or lower the signal. The method, boiled down: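 Liver-derived HepG2 cells carry transiently introduced multiple reporter units governed by cis promoters. Reporter RNA measured 24 h post-dose through reverse transcription, PCR amplification, fluorescent labelling and capillary electrophoresis, normalised to DMSO.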

Assay [18] can be described thus: ATG_MRE_CIS: Attagene CIS-FACTORIAL HepG2 Assay for human Metal Responsive Element (MRE) (AID 2282954). The following applies: HepG2 MRE cis-reporter transcription, Attagene multiplex; actives raise or lower the signal. The method, boiled down:
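After a 24 h chemical exposure, transiently transfected HepG2 cells yield RNA whose reporter sequences are amplified, FAM-labelled and sized by capillary electrophoresis. Curves are fitted bidirectionally relative to DMSO.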

Assay [19] is described as follows: ATG_PBREM_CIS: Attagene CIS-FACTORIAL HepG2 Assay for human Phenobarbital-responsive Enhancer Module (PBREM) (AID 2282955). The note with it: HepG2 PBREM cis-reporter, Attagene multiplexed transcription; actives raise or lower the signal. The method, boiled down: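 HepG2 cells transiently transfected with multiple cis-regulated reporter transcription units; endogenous factor activity at the PBREM element measured as reporter mRNA 24 h after dosing, via RT-PCR and capillary electrophoresis of fluorescent fragments; bidirectional fitting versus DMSO.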

Assay [20] is described as follows: ATG_GRE_CIS: Attagene CIS-FACTORIAL HepG2 Assay for human Glucocorticoid Response Elements (GRE) (AID 2282947). The note with it: HepG2 GRE cis-reporter, Attagene multiplex mRNA; actives raise or lower the signal. The gist of the method:
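Assay uses human hepatoma HepG2 cells transfected with cis-promoter reporter units, exposed 24 h. mRNA from reporters detected by RT-PCR plus capillary electrophoresis; DMSO serves as negative control and baseline.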

Activity calls are given as the source filed them. The calls were made as follows: active = hit-call score of the fitted dose curve at least 0.9, where 1 is the maximum; inactive = score below 0.9.

Sequence of Hepatocyte nuclear factor 6 (Homo sapiens) (Q9UBC0 whole entry, looked up): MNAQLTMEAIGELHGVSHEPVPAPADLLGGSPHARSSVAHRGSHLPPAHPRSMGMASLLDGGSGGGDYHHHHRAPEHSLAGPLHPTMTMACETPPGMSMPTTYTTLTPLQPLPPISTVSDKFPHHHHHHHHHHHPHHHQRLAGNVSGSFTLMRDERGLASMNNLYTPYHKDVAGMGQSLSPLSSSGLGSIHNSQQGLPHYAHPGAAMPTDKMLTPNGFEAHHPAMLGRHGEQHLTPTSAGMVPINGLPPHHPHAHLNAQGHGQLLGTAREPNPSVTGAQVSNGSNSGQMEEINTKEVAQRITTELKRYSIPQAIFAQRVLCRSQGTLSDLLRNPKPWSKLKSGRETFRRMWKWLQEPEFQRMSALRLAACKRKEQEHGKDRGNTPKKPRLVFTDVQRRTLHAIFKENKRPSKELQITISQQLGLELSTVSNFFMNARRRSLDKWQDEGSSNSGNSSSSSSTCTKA
Sequence of Hypoxia-inducible factor 1-alpha (Homo sapiens) (Q16665 whole entry, looked up): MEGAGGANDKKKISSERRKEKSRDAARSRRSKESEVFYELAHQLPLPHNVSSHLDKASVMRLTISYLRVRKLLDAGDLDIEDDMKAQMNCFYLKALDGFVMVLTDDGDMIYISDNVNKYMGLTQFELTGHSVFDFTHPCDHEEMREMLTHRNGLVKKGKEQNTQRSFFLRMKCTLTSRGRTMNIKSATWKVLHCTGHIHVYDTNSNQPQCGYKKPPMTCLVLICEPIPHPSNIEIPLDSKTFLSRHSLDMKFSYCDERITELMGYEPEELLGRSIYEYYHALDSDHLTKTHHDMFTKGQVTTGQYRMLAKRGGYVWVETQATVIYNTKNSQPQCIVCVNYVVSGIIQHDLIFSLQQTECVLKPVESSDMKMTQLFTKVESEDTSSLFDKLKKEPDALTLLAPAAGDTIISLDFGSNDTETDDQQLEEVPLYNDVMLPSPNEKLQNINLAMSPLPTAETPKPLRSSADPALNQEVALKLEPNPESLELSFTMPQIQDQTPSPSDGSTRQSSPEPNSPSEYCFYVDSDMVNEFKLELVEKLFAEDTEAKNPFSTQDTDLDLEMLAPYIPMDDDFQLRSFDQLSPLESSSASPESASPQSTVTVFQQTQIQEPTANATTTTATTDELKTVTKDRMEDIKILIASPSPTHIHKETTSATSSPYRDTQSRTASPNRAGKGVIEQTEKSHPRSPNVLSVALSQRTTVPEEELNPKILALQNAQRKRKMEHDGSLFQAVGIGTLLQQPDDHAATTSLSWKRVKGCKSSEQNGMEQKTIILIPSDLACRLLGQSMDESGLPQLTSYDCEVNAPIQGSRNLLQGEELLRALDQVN
Sequence of Bile acid receptor (Homo sapiens) (Q96RI1 whole entry, looked up, the tested form may be a part): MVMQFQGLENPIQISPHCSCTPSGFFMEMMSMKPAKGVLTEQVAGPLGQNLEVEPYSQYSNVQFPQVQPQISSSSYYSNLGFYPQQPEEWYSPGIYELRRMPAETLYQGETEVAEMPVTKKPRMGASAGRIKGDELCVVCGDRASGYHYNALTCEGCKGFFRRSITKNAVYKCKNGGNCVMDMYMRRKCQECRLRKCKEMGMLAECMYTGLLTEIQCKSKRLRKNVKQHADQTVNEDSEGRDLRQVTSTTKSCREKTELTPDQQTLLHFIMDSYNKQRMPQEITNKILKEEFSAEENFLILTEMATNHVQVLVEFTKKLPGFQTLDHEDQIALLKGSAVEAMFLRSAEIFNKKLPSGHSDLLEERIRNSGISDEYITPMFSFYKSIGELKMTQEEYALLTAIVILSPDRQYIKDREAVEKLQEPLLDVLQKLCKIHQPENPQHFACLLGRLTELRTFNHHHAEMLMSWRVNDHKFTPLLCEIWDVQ
Sequence of Hepatocyte nuclear factor 3-beta (Homo sapiens) (Q9Y261 whole entry, looked up): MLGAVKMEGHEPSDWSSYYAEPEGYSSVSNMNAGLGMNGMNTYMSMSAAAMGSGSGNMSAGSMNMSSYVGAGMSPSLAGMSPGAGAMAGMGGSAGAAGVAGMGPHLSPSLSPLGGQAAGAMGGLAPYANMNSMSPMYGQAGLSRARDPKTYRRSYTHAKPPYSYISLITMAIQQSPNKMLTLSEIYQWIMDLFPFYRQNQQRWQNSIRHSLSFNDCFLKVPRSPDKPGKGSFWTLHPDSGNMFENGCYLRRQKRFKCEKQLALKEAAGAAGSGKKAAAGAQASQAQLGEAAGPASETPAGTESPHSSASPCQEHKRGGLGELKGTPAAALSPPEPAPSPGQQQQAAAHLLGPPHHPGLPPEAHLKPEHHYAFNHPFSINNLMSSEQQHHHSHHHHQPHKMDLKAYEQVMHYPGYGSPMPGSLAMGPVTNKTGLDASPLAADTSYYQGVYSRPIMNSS
Sequence of Heat shock factor protein 1 (Homo sapiens) (Q00613 whole entry, looked up): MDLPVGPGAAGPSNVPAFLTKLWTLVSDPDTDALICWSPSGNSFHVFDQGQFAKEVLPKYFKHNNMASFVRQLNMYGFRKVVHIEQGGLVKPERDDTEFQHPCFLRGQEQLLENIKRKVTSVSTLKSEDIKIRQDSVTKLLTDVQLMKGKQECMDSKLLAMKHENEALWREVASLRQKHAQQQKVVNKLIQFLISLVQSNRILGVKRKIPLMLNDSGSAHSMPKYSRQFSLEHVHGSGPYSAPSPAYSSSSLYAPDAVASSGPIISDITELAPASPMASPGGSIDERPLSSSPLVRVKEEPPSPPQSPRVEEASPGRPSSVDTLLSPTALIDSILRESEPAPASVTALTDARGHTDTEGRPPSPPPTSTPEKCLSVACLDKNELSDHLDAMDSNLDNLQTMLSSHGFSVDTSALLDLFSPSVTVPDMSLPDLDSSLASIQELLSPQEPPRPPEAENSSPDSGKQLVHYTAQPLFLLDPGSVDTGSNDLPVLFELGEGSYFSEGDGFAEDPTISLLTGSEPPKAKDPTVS

A word on the AC50: it is the concentration at which the activity in the assay is half-maximal. On to `C/C=C\C/C=C/CCCCCCCCOC(C)=O`, for which the outcome in assay [1], in assay [2], in assay [4], in [5], in assay [6] and in [7] was inactive. Moreover, the outcome in [8], in assay [9], in assay [10], in assay [13], in assay [14] and in assay [15] was inactive. The compound was called inactive in [16] and in [19]. For the same compound, the AC50 in assay [3] is 100 µM (active); in assay [11], 122 µM (active); in assay [12], 155 µM (active); in [17], 156 µM (active); in [18], 100 µM (active).

For the compound `O=c1cc[nH]c(=S)[nH]1`, the outcome in assay [1], in assay [2], in assay [3], in assay [4], in assay [5] and in assay [6] was inactive. Also, the call in [7], in assay [8], in assay [9], in [10], in assay [11] and in [20] was inactive. Further, the result in assay [13], in assay [14], in [15], in assay [16], in assay [17] and in assay [18] was inactive. Besides, the outcome in assay [19] was inactive.

Turning to `CC(=O)OC(C)C`, the outcome in assay [1], in [2], in [3], in [4], in assay [5] and in assay [6] was inactive. In addition, the result in assay [7], in assay [8], in [9], in assay [10], in assay [20] and in assay [12] was inactive. Also, the compound was called inactive in assay [13], in assay [14], in assay [15], in [16], in [17] and in [18].

As to `O=C(O)CCCCCCCCCC(=O)O`, the result in assay [1], in [2], in assay [3], in [4], in assay [6] and in assay [7] was inactive. The compound was called inactive in assay [8], in assay [9], in assay [10], in assay [20], in assay [12] and in assay [13]. Also, the result in [14], in assay [15], in assay [16], in assay [17] and in assay [18] was inactive. In addition, the AC50 in assay [5] was 22 µM (active).

For the compound `NC(=O)N=NC(N)=O`, the outcome in [1], in [2], in [3], in assay [4], in assay [5] and in assay [6] was inactive. The compound was classed as inactive in [7], in assay [8], in assay [9], in assay [10], in [11] and in assay [20]. Further, the call in assay [13], in assay [14], in assay [15], in assay [16], in assay [18] and in assay [19] was inactive.

For the compound `Nc1ccc(Cl)cc1Cl`, the outcome in assay [1], in assay [2], in assay [3], in assay [4], in assay [5] and in assay [6] was inactive. The compound was classed as inactive in assay [7], in [8], in [9], in [10], in [20] and in [12]. Further, the outcome in assay [13], in assay [14], in assay [15], in assay [16], in [17] and in assay [18] was inactive.

As for `O=C(O)C(c1ccc(Cl)cc1)c1ccc(Cl)cc1`, the outcome in [1], in assay [2], in assay [3], in assay [4], in assay [6] and in assay [7] was inactive. Moreover, the result in [8], in [9], in assay [10], in assay [11], in assay [12] and in assay [13] was inactive. Besides, the outcome in assay [14], in assay [16], in assay [17], in [18] and in assay [19] was inactive. In addition, the AC50 in assay [5] is 2.68 µM (active); in [15], 72.1 µM (active).

Values taken from PubChem BioAssay (EPA / NIEHS).
